Each structure is given as a SMILES string. Compounds without any hit were thinned out: in the full panel of roughly 83,000, 20% have a hit.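 The test compound was applied at a single concentration to cells in 96-well plates for 48 hours, and percent growth was recorded.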 Unmarked numbers belong to inactive results. The source made the active and inactive calls. Rule for the calls: active = growth percent below 10; inactive = the rest.

In PubChem BioAssay (NCI) one finds growth data, which are given here for 8 molecules.

Assay in all cases: NCI-60 one-dose screen, 48 h (100 = growth as untreated, 0 = no growth, -100 = all killed)
What all share (conditions): 10 µM unless noted

Assay [1] deals with HCT-15 colon.
The test system of assay [2] is HT29 colon.
In assay [3] the test system is SNB-75 CNS.
For assay [4], the system named is SNB-19 CNS.
Assay [5] has as its system U251 CNS.
Assay [6] relates to PC-3 prostate.
The subject of assay [7] is SK-MEL-5 melanoma.
The test system of assay [8] is UACC-62 melanoma.
For assay [9], the system named is LOX IMVI melanoma.
For assay [10], the system named is SK-MEL-28 melanoma.
The test system of assay [11] is SK-MEL-2 melanoma.
Assay [12] deals with EKVX NSCLC.
For assay [13], the system named is SN12C renal.
Assay [14] concerns UO-31 renal.
The subject of assay [15] is TK-10 renal.
Assay [16] relates to ACHN renal.
In assay [17] the test system is CAKI-1 renal.
In assay [18] the test system is A498 renal.
The test system of assay [19] is CCRF-CEM leukemia.
The test system of assay [20] is MOLT-4 leukemia.

Turning to `CCCCCCCNC(=O)CCCNc1ncnc2c1ncn2-c1cccc(C(C)O)c1` (stereo not given), the growth was 87.2% in [1]; 93.7% in assay [2]; 104% in assay [3]; 96.3% in [4]; 96.9% in assay [5]; 85% in [6]. Further, the growth is 85.9% in assay [7]; 90.3% in [8]; 101% in assay [9]; 96.2% in [10]; 105% in [11]; 76.4% in [12]. Moreover, the growth in assay [13] was 91.4%; in assay [14], 83.6%; in assay [15], 97.5%; in [16] it was 89.6%; in assay [17], 90.2%; in assay [18], 123%. For the same molecule, the values for the growth in assay [19] and in [20] were 18.4% and 78.2%, respectively.
On to `CN(C)CC#Cc1ccc2ncc(C#N)c(Nc3ccc(F)c(Cl)c3)c2c1`, for which the growth in assay [1] was 32%; in [2] it was 66%; in assay [3] it was 48.1%; in [4] it was 76.4%; in assay [5] it was 63.8%; in assay [6] it was 40.5%. The growth is 51.4% in assay [7]; 42.9% in assay [8]; 49% in [9]; 69.4% in [10]; 38.3% in assay [11]; 30.8% in assay [12]. The growth in assay [13] is 35.4%; in assay [14] it was 18%; in assay [15], 27.1%; in [16], 10.5%; in assay [17], 17.1%; in assay [18] it was -11.8% (active). In addition, the growth in [19] is 81.7%; in assay [20], 53.7%.
Take `COc1cccc(-c2nn(-c3ccccc3)cc2-c2ccnc(N3CCOCC3)c2)c1`: the growth is 85.9% in assay [1]; 86.7% in [2]; 97.2% in [3]; 99.9% in [4]; 96.2% in [5]; 70.2% in assay [6]. The growth in assay [7] was 80.4%; in [8] it was 71.8%; in [9] it was 89.7%; in assay [10] it was 108%; in [11], 96.7%; in assay [12], 82.2%. The growth in [13] was 98%; in assay [14] it was 66.2%; in assay [15], 92%; in assay [16] it was 84.3%; in [17], 81.4%; in [18], 71.7%. Also, the growth in [19] was 97.8%; in [20], 59.2%.
As for `COc1cc(C(=O)/C=C/c2ccc(OCCCCCC[P+](c3ccccc3)(c3ccccc3)c3ccccc3)cc2)cc(OC)c1OC`, the growth in [1] was -54.7% (active); in assay [2] it was -14.1% (active); in assay [3], -11.1% (active); in assay [4], -73.3% (active); in [5] it was -100% (active); in [6], -54.9% (active). For the same molecule, the growth in assay [7] was -100% (active); in assay [8], -80.3% (active); in [9], -100% (active); in [10] it was -60.4% (active); in [11], -67.3% (active); in assay [12] it was -9.14% (active). The growth is -63.8% (active) in assay [13]; 1.6% (active) in assay [14]; -72% (active) in assay [15]; -44.5% (active) in assay [16]; 13.2% in [17]; -42% (active) in assay [18]. Also, the growth in [19] was 20.3%; in assay [20] it was 14%.
Consider `c1ccc2cc(C[n+]3ccn(CCCCCCn4cc[n+](Cc5ccc6ccccc6c5)c4)c3)ccc2c1`, for which the growth was 96.4% in assay [1]; 22.8% in assay [2]; 26.7% in [3]; 48.8% in assay [4]; 34.4% in assay [5]; 65.4% in [6]. The growth is 42.3% in assay [7]; 50.1% in assay [8]; 66.8% in [9]; 63.4% in assay [10]; 36% in assay [11]; 37.3% in [12]. The growth in [13] is 34.9%; in assay [14], 97.2%; in assay [15], 83.1%; in [16] it was 72.5%; in assay [17], 95.4%; in [18], 10%. In addition, the growth in assay [19] was 84.2%; in assay [20], 74.9%.
Take `C/C(=C\C(=O)c1ccc(Cl)cc1)c1ccc(Cl)cc1`: the growth in assay [1] was 44.6%; in assay [2], 109%; in assay [3], 92.8%; in assay [4], 99.9%; in [5] it was 100%; in [6] it was 87.8%. Besides, the growth in [7] was 94.1%; in assay [8] it was 92.8%; in [9], 100%; in assay [10] it was 111%; in assay [11] it was 98%; in [12], 79%. Further, the growth is 103% in assay [13]; 59.3% in assay [14]; 74.7% in [15]; 98.3% in assay [16]; 87.8% in assay [17]; 104% in [18]. Further, the growth was 88.4% in assay [19] and 92.6% in assay [20].
For the molecule `CCOC(=O)C1=C(N)Oc2c(sc3c(C)cccc23)C1c1ccc(Cl)cc1` (stereo not given), the growth is 15% in [1]; 14.8% in assay [2]; -9.45% (active) in assay [3]; 28.1% in assay [4]; 31.7% in assay [5]; 16.6% in assay [6]. Moreover, the growth in [7] is 39.5%; in [8], 12.1%; in assay [9], 36.2%; in assay [10] it was 53.6%; in [11], 46.6%; in assay [12], 48.3%. The growth in [13] is 38.6%; in assay [14] it was 38.5%; in assay [15], 78.7%; in assay [16], 39.5%; in assay [17], 2.8% (active); in assay [18], 3.91% (active). The growth in assay [19] was 17%; in assay [20], 32.9%.
Regarding `COc1nc2ccccc2cc1-c1nc2c(cnn2-c2ccccc2)c(=O)[nH]1`, the growth was 24.8% in [1]; 9.45% (active) in assay [2]; 28.2% in [3]; 42.1% in assay [4]; 37.8% in assay [5]; 41.2% in assay [6]. The growth is 41.7% in [7]; 36.3% in [8]; 35% in assay [9]; 56.7% in assay [10]; 12.9% in [11]; 58.5% in [12]. For the same molecule, the growth in assay [13] was 65.8%; in assay [14], 40.2%; in [15], 72%; in [16] it was 57.6%; in assay [17] it was 42.1%; in [18], 18.9%. The results for the growth in [19] and in [20] were 21.1% and 40.4%, respectively.
